Measurements from PubChem BioAssay (EPA / NIEHS).
Active and inactive are the calls of the source. The calls were made as follows: active = hit-call score of the fitted dose curve at least 0.9, where 1 is the maximum; inactive = score below 0.9.

read-out: Transforming Growth Factor (TGFA), TGFA (gene 7039); experiment: LTEA_HepaRG_TGFA: Life Technologies and Expression Analysis (LTEA) Assay for Transforming Growth Factor (TGFA) using HepaRG (AID 2283532); conditions: mRNA level, 48 h; actives raise or lower the signal
Description: LTEA_HepaRG is a cell based, multiplexed-readout assay that uses HepaRG, a human liver cell line, with measurements taken at 48 hours after chemical dosing on a 96-well plate.LTEA_HepaRG_TGFA is one of 102 assay component(s) measured in the LTEA HepaRG cell culture assay. It is a marker of Cell proliferation, survival, death.Data from the assay component LTEA_HepaRG_TGFA was analyzed into 1 endpoint. This assay endpoint, LTEA_HepaRG_TGFA, was analyzed with bidirectional fitting relative to DMSO as the negative control and baseline of activity. Using a type of inducible reporter, measures of mRNA induction for gain or loss-of-signal activity can be used to understand regulation of transcription factor activity. To generalize the intended target to other relatable targets, this assay endpoint is annotated to the growth factor intended target family, where the subfamily is EGF-like domain.
A total of 1060 chemcials from the ToxCast library were tested in eight-point concentration-response experiments. Cell culture and cytotoxicity assays were conducted at Thermo Fisher Scientific's Custom Services facility (Madison, WI). A single lot of human HepaRG cells (Thermo Fisher Scientific, Frederick, MD) was used for the cell culture experiments. 96-well format collagen type I coated plates of human HepaRG cells were prepared using established methods. Briefly, cryopreserved HepaRG cells were thawed, plated at a density of approximately 100,000 cells/well in HepaRG Thaw, Plate, and General Purpose media (HPRG770, Thermo Fisher Scientific), and incubated for 48 hours. 0.5% DMSO was selected as vehicle control to balance the requisite need of DMSO in HepaRG cultures to maintain differentiation (for example, baseline metabolism, proportions of hepatocytes vs. cholangiocytes), while enabling further hepatic receptor pathway activation (for example, PXR and CAR) in response to chemical exposure. 48 hours after plating, the culture medium was replaced with HepaRG Serum-Free Incudtion Media. Cells were exposed to each test chemical in duplicate and maintained in CO2 incubators for another 48 hours. Chemical plates were thawed to room temperature and 200x concentrations of treatment groups were prepared. 8-point conentration-reponse curves were made with the highest exposure at 100 uM, followed by half-log dilutions, all in 0.5% DMSO. Each test plate contained variouse controls, induction positive controls (1mM phenobarbital), cytotoxicity positive controls ([…] aflatoxin B1), vehicle controls (0.5% DMSO), and total lysis controls (0.5% DMSO). Cell morphology images were taken using an Essen IncuCyte FLR automated microscope, with six 96-well plates imaged in about 24 minutes. Images were captured and exported and JPEG files. Spent culture media was transfered to black-well plates for the LDH assay, and remaining media was sorted at -80 C for later use. Cells were treated with RLT buffer and frozen until shipped for gene expression analysis. Total RNA was isolated from the cell suspension in 75 uL of Buffer RLT (Qiagen, Germantown, MD 20874) by Quintiles/Expression Analysis (Durham, NC) using a custom isolation procedure. Total RNA from each plate well was transferred to a preamplification plate. Fluidigm's 96.96 Dynamic ArrayTM (Fluidigm, Amsterdam, the Netherlands) technology was used for gene expression analyses by quantitative reverse transcription polymerase chain reaction (qRT-PCR, performed by Quintiles/Expression Analysis, Durham, NC)89. Standard TaqManTM Assays (Applied Biosystems/ThermoFisher Scientific, Foster City, CA) were used to assess the expression of 93 genes selected based on their selectivity and sensitivity to important hepatic receptors known to be modulated by environmental chemicals; importance in human hepatocyte functionality; and hepatotoxicity. […]

Question: `O=C(Nc1ccccc1)Nc1ccnc(Cl)c1` was tested. Which AC50 did it give?
Answer: The AC50 was 76.1 µM (active).

Question: `CCNc1nc(Cl)nc(NC(C)C)n1` was tested. Which outcome did it give?
Answer: Its outcome is “inactive”.

Question: Which outcome does the source give for `CCNc1nc(Cl)nc(NCC)n1` here?
Answer: Its outcome is “inactive”.

Question: Which AC50 does the source give for `CCCC1COC(Cn2cncn2)(c2ccc(Cl)cc2Cl)O1` (stereo not given) here?
Answer: Its AC50 is 50 µM (active).

Question: Which outcome does the source give for `COP(N)(=O)SC` (stereo not given) here?
Answer: The outcome was “inactive”.

Question: With `CCCCNC(=O)n1c(NC(=O)OC)nc2ccccc21` as the compound, how does the outcome read?
Answer: Its outcome is “inactive”.

Question: Which outcome does the source give for `CCOC(=O)CC(SP(=S)(OC)OC)C(=O)OCC` (stereo not given) here?
Answer: Its outcome is “inactive”.

Question: For `Cc1c(F)c(F)c(COC(=O)C2C(/C=C(\Cl)C(F)(F)F)C2(C)C)c(F)c1F` (stereo not given), which outcome is on record?
Answer: The outcome was “inactive”.

Question: How did the outcome turn out when `COP(=S)(OC)Oc1nc(Cl)c(Cl)cc1Cl` was run?
Answer: Its outcome is “inactive”.

Question: For `CC(C)C1(C)N=C(c2nc3ccccc3cc2C(=O)O)NC1=O` (stereo not given), which outcome is on record?
Answer: The outcome was “inactive”.

Question: For `CC(Oc1ccc(Cl)cc1Cl)C(=O)O` (stereo not given), which outcome is on record?
Answer: The outcome was “inactive”.

Question: `CCCCNC(=O)OCC#CI` was tested. Which outcome did it give?
Answer: The outcome was “inactive”.

Question: How did the outcome turn out when `CC1=C(C(=O)Nc2ccccc2)SCCO1` was run?
Answer: The outcome was “inactive”.

Question: How did the outcome turn out when `C=CCC1=C(C)C(OC(=O)C2C(C=C(C)C)C2(C)C)CC1=O` (stereo not given) was run?
Answer: The outcome was “inactive”.

Question: `COc1nc(NC(C)C)nc(NC(C)C)n1` was tested. Which outcome did it give?
Answer: Its outcome is “inactive”.

Question: Which outcome does the source give for `Oc1ccccc1-c1ccccc1` here?
Answer: Its outcome is “inactive”.

Question: With `CC(C)(C)c1ccc(CSc2cnn(C(C)(C)C)c(=O)c2Cl)cc1` as the compound, how does the AC50 read?
Answer: Its AC50 is 2.96 µM (active).

Question: `CCCCOC(=O)c1ccccc1C(=O)OCCCC` was tested. Which outcome did it give?
Answer: Its outcome is “inactive”.

Question: For `CCCN(CCC)c1c([N+](=O)[O-])cc(S(N)(=O)=O)cc1[N+](=O)[O-]`, which outcome is on record?
Answer: The outcome was “inactive”.

Question: Which outcome does the source give for `CN(C)C(=S)SSC(=S)N(C)C` here?
Answer: Its outcome is “inactive”.

Question: Which outcome does the source give for `COC(=O)c1ccccc1C(=O)OC` here?
Answer: The outcome was “inactive”.

Question: With `COC(=O)C(C)Oc1ccc(Oc2ccc(Cl)cc2Cl)cc1` (stereo not given) as the compound, how does the outcome read?
Answer: The outcome was “inactive”.

Question: How did the AC50 turn out when `OC(c1ccc(Cl)cc1)(c1cncnc1)c1ccccc1Cl` (stereo not given) was run?
Answer: The AC50 was 77.5 µM (active).

Question: Which outcome does the source give for `CNC(=O)ON=CC(C)(C)SC` here?
Answer: The outcome was “inactive”.

Question: How did the AC50 turn out when `COC(=O)N(OC)c1ccccc1COc1ccn(-c2ccc(Cl)cc2)n1` was run?
Answer: The AC50 was 78.5 µM (active).

Question: How did the outcome turn out when `COC(=O)C=C(C)OP(=O)(OC)OC` was run?
Answer: The outcome was “inactive”.

Question: Which AC50 does the source give for `N#Cc1nn(-c2c(Cl)cc(C(F)(F)F)cc2Cl)c(N)c1S(=O)C(F)(F)F` (stereo not given) here?
Answer: The AC50 was 33.2 µM (active).

Question: `CC1COC(Cn2cncn2)(c2ccc(Oc3ccc(Cl)cc3)cc2Cl)O1` (stereo not given) was tested. Which AC50 did it give?
Answer: The AC50 was 13.6 µM (active).

Question: `CCOC(=O)C(Cl)Cc1cc(-n2nc(C)n(C(F)F)c2=O)c(F)cc1Cl` (stereo not given) was tested. Which outcome did it give?
Answer: Its outcome is “inactive”.

Question: Which outcome does the source give for `C=CC1(C)OC(=O)N(c2cc(Cl)cc(Cl)c2)C1=O` (stereo not given) here?
Answer: Its outcome is “inactive”.

Question: With `C=CCC1=C(C)[C@@H](OC(=O)[C@@H]2[C@@H](C=C(C)C)C2(C)C)CC1=O` as the compound, how does the outcome read?
Answer: The outcome was “inactive”.

Question: How did the outcome turn out when `O=C(O)COc1nc(Cl)c(Cl)cc1Cl` was run?
Answer: Its outcome is “inactive”.

Question: `CCOc1cc(Oc2ccc(C(F)(F)F)cc2Cl)ccc1[N+](=O)[O-]` was tested. Which AC50 did it give?
Answer: Its AC50 is 15.3 µM (active).

Question: For `N#CC(CCc1ccc(Cl)cc1)(Cn1cncn1)c1ccccc1` (stereo not given), which AC50 is on record?
Answer: Its AC50 is 77 µM (active).

Question: `COc1ccc(C(c2ccc(OC)cc2)C(Cl)(Cl)Cl)cc1` was tested. Which outcome did it give?
Answer: Its outcome is “inactive”.

Question: For `C#CCOS(=O)OC1CCCCC1Oc1ccc(C(C)(C)C)cc1` (stereo not given), which AC50 is on record?
Answer: Its AC50 is 22.2 µM (active).

Question: Which outcome does the source give for `CS/C(C)=N/OC(=O)N(C)SN(C)C(=O)O/N=C(\C)SC` here?
Answer: The outcome was “inactive”.

Question: How did the outcome turn out when `CCON=C(CC)C1=C(O)CC(c2c(C)cc(C)cc2C)CC1=O` (stereo not given) was run?
Answer: Its outcome is “inactive”.

Question: `CC(C)Oc1cc(-n2nc(C(C)(C)C)oc2=O)c(Cl)cc1Cl` was tested. Which outcome did it give?
Answer: The outcome was “inactive”.

Question: Which outcome does the source give for `CCCCC(CC)COC(=O)c1ccccc1C(=O)OCC(CC)CCCC` (stereo not given) here?
Answer: Its outcome is “inactive”.
